# Out of some 1,800 compounds screened, about 710 (39%) were called active. About 28% were inconclusive and are not listed.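 The calls were made as follows: active = luciferase signal rise whose fitted curve crosses a set activity limit at or below the top valid tested dose; inconclusive = flat fit with 30 to 70% rise, or poor fit; inactive = signal falling, flat within 30%, or crossing above top dose.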 Only a sample is shown. Results with a measured potency or affinity are listed apart.
# Assay: luciferase activators in glycosylation-insensitive reporter cells, dose response, counter-screen for N-linked glycosylation inhibitor project, D54 LucT cells, luminescence, cherry pick (AID 624404)
# Settings: D54 LucT luciferase reporter counterscreen, 24 h; series mostly up to 19.5 µM
row,SMILES,outcome
1,O=C(NCCN1C(=O)S/C(=C\c2cccc(Cl)c2Cl)C1=O)C1=COCCO1,inactive
2,Cc1noc2ncnc(Sc3ccc(Cl)cc3)c12,inactive
3,COC(=O)c1cc(=O)n(Cc2ccco2)c(=Nc2ccc(F)cc2)s1,inactive
4,CCn1c(=O)cc(C(=O)OC)sc1=Nc1ccc(F)c(F)c1,inactive
5,CCN(CC(=O)Nc1ccccc1OC)CC(=O)Nc1ccccc1-c1ccccc1,inactive
6,CCCc1cc(C(=O)N/N=C/c2ccc(C)o2)c2ccccc2n1,inactive
7,COc1ccc(C(=O)NCCN(C)C)c2nc3ccccc3cc12,inactive
8,O=C(/C=C/c1ccc(-c2ccccc2[N+](=O)[O-])o1)c1ccc(Br)cc1,inactive
9,N#Cc1cc2[nH]c3ccccc3c2[n+](-c2ccc([N+](=O)[O-])cc2)c1N,inactive
10,Cn1cnc([N+](=O)[O-])c1Sc1nc2ccccc2[nH]1,inactive
11,CCn1c(=O)c2cc(C(=O)NCCN(C)C)sc2c2ccccc21,inactive
12,CCN(CC)CCNc1ccc(CO)c2oc3cc(Cl)ccc3c(=O)c12,inactive
13,CCN(CC)CCNc1ccc(CO)c2oc3ccccc3c(=O)c12,inactive
14,Cn1nc(C(F)(F)F)c(/C=N/OC(=O)c2ccccc2Cl)c1SCc1ccc(Cl)cc1,inactive
15,Cc1cc(C)nc(/N=C(\N)Nc2ccc(OCCC(C)C)cc2)n1,inactive
16,CCCCc1ccc(N/C(N)=N/c2nc(C)cc(C)n2)cc1,inactive
17,O=C(/C=C/c1ccc([N+](=O)[O-])s1)N1CCCCC1,inactive
18,CC1CN(C(=O)/C=C/c2ccc([N+](=O)[O-])s2)CC(C)O1 (centres undefined),inactive
19,COCC(=O)OC/C(O)=C(\C#N)c1nc2ccccc2[nH]1,inactive
20,Cc1c(-c2cccc(Cl)c2)nc2ccccc2c1C(=O)OC/C(O)=C(\C#N)c1nc2ccccc2[nH]1,inactive
21,COc1ccc(C=C(c2nc3ccccc3s2)c2nc3ccccc3s2)cc1O,inactive
22,COc1ccc(NC(=O)C2Cc3c(-c4ccc5c(c4)OCO5)ccnc3O2)cc1 (centres undefined),inactive
23,CS(=O)(=O)Nc1cccc(NC(=O)C2Cc3c(-c4ccccc4)ccnc3O2)c1 (centres undefined),inactive
24,CC(=O)Nc1cccc(-c2ccnc3c2CC(C(=O)NCc2ccco2)O3)c1 (centres undefined),inactive
25,COc1ccc(NC(=O)C2Cc3c(-c4cccc(C(C)=O)c4)ccnc3O2)cn1 (centres undefined),inactive

row,SMILES,outcome
1,COc1ccc(CCCNC(=O)C2Cc3c(-c4cccc(C(C)=O)c4)ccnc3O2)cc1 (centres undefined),inactive
2,COc1ccc(Nc2cc(C)nc3ccc(OC)cc23)cc1,inactive
3,COc1ccc2nc(C)cc(Nc3ccc(N4CCOCC4)cc3)c2c1,inactive
4,CN(C1=C(NC(=O)c2ccc(Cl)cc2)C(=O)c2ccccc2C1=O)c1ccccc1,inactive
5,CC[C@@H]1CC=C[C@H]2[C@H]1C(=O)N(Cc1ccccc1)[C@H]2c1ccoc1,inactive
6,NC(=O)/C=C\C(=O)Nc1cccc(C(F)(F)F)c1,inactive
7,O=C(OCn1ncc(Cl)c(Cl)c1=O)c1ccc(C(F)(F)F)cc1,inactive
8,C=CCOc1ccc(C2C(C#N)=C(N)N(Nc3ccccc3)C3=C2C(=O)CCC3)cc1OC (centres undefined),inactive
9,COc1cc(-c2cc3nc(NCCOc4ccccc4)ccn3n2)cc(OC)c1OC,inactive
10,CCOC(=O)/C=C(\C)Sc1cc(=O)oc2ccccc12,inactive
11,O=C(N=Nc1c(O)[nH]c2ccc(Br)cc12)c1cc(-c2cccs2)nc2ccccc12,inactive
12,CCc1ccc(/C=N/NC(=O)c2cc(-c3ccncc3)nc3ccccc23)s1,inactive
13,C=C(C)Cc1c(C)c(C#N)c2nc3ccccc3n2c1NCCCN(C)C,inactive
14,COc1cc(C2c3cc4c(cc3OC(Nc3ccc(C(=O)O)cc3)C2C)OCO4)cc(OC)c1OC (centres undefined),inactive
15,COc1ccc(CCCNC(=O)C2(C)Cc3c(-c4ccc5c(c4)OCO5)ccnc3O2)cc1 (centres undefined),inactive
16,Clc1cccc(Cl)c1Cn1cnc2c(NCc3ccco3)ncnc21,inactive
17,Cc1ccc2cc(CN(CCCN(C)C)C(=O)NCc3ccccc3)c(=O)[nH]c2c1C,inactive
18,CCN(CC)Cc1cc(Nc2c3ccccc3nc3c4ccccc4n(C)c23)cc(CN(CC)CC)c1O,inactive
19,COc1ccc2[nH]c3c(N4CCC(O)(c5cccc(C(F)(F)F)c5)CC4)ncnc3c2c1,inactive
20,COc1ccc(CN2C(=O)C(C)Nc3ncnc(N4CCc5ccccc5C4)c32)cc1 (centres undefined),inactive
21,O=C(NCC1CCCO1)c1cc(-c2ccccc2)on1 (centres undefined),inactive
22,Cc1nc2ccccc2c2oc(C(=O)NCCCN3CC(C)CC(C)C3)cc12 (centres undefined),inactive
23,O=C1C=C(Nc2ccc(Cl)cc2Cl)CC(c2ccco2)C1 (centres undefined),inactive
24,NC(=O)CC(NC(=O)Cc1ccc(Cl)cc1)c1ccc(NC2CCN(Cc3ccccc3)CC2)c([N+](=O)[O-])c1 (centres undefined),inactive
25,NC(=O)CC(NC(=O)Cc1ccc(Cl)cc1)c1ccc(NC2CCCC2)c([N+](=O)[O-])c1 (centres undefined),inactive

row,SMILES,outcome
1,NC(=O)CC(NC(=O)Cc1ccc(Cl)cc1)c1ccc(NC2CC3CCC2C3)c([N+](=O)[O-])c1 (centres undefined),inactive
2,NC(=O)CC(NC(=O)Cc1ccc(Br)cc1)c1ccc(NCc2cc(F)ccc2F)c([N+](=O)[O-])c1 (centres undefined),inactive
3,NC(=O)CC(NC(=O)c1ccc(Br)cc1)c1ccc(N2CCCCCCC2)c([N+](=O)[O-])c1 (centres undefined),inactive
4,O=C(CC1Sc2ccccc2NC1=O)NNc1ccc(Cl)c(Cl)c1 (centres undefined),inactive
5,CCCCOc1ccccc1C1CC(=O)NC2=C1C(=O)CCC2 (centres undefined),inactive
6,CC(C)Nc1ccc(C(CC(N)=O)NC(=O)Cc2ccc(Br)cc2)cc1[N+](=O)[O-] (centres undefined),inactive
7,COc1ccc(C=CC(=O)c2ccc3cc(OC)c(OC)cc3c2)cc1OC,inactive
8,COc1ccc(NC(=O)c2cccc(Oc3ccccc3)c2)cn1,inactive
9,O=C(NC1CCCCC1)C(c1cccnc1)N(C(=O)CCl)c1cccc(Cl)c1 (centres undefined),inactive
10,Cc1cccc(N2C(=O)CC(N3CCN(C(=O)c4ccccc4)CC3)C2=O)c1 (centres undefined),inactive
11,Cn1c(C(=O)NC2CCCCCC2)cc2c(=O)n(C)c3ccccc3c21,inactive
12,Cc1ccc(S(=O)(=O)N(C)C[C@@H]2Oc3ccc(NC(=O)CCC(F)(F)F)cc3CC(=O)N([C@@H](C)CO)C[C@@H]2C)cc1,inactive
13,C[C@H](CO)N1C[C@H](C)[C@@H](CN(C)Cc2ccccc2)Oc2ccc(NC(=O)CCCCCC(=O)Nc3ccccc3N)cc2C1=O,inactive
14,COc1ccc(CN(C(=O)c2ccc(CN3CCOCC3)o2)C(C(=O)NCC2CCCO2)c2ccc(F)cc2)cc1 (centres undefined),inactive
15,COc1ccc(CC(=O)N/N=C/c2c(C)n(C)c3ccccc23)cc1OC,inactive
16,COC(=O)COc1cccc2c(=O)n(CC(=O)NCc3ccccc3)ccc12,inactive
17,C[C@@H]1[C@@H](Sc2ccccc2)CC(=O)O[C@@H]1c1ccc(-c2ccccc2)cc1,inactive
18,COc1ccc(-c2nc(C(N)=O)c3[nH]c(=O)n(-c4cccc(Cl)c4)c3n2)cc1OC,inactive
19,COc1ccc(NC(=O)c2oc3ccccc3c2NC(=O)c2ccco2)cc1,inactive
20,COc1ccc(OC)c(S(=O)(=O)Nc2ccc(-c3ccc4nnc(C)n4n3)cc2)c1,inactive
21,COc1cc(OC)cc(C(=O)c2c(C)c(C#N)c3ccccn23)c1,inactive
22,CCc1nc(SCC(=O)c2ccc3c(c2)OCCO3)c2ccccc2n1,inactive
23,Cn1c(SCC(=O)Nc2cccc(F)c2)nc2c([nH]c3ccccc32)c1=O,inactive
24,CC(=O)N1N=C(c2ccccc2)OC1c1ccc([N+](=O)[O-])s1 (centres undefined),inactive
25,CCOc1cc(CNc2ccc3cn[nH]c3c2)ccc1OC,inactive

row,SMILES,outcome
1,COC(=O)c1cccc(Nc2c3c(nc4ccccc24)CCC3)c1,inactive
2,CC(=O)c1cccc(Nc2cc(C)nc3c(C)cccc23)c1,inactive
3,Cc1ccc(OCCNC(=O)c2cccc(S(=O)(=O)NCc3ccccc3)c2)cc1,inactive
4,CCN(CC)CCCNc1nc2cc(OC)c(OC)cc2c2nc(-c3ccccc3)nn12,inactive
5,Cc1cc(Br)ccc1NC(=O)CCCOc1cc(=O)n(C)c2ccccc12,inactive
6,CC(C)CCNC(=O)Cn1c(=O)oc2cc(S(=O)(=O)N3CC(C)CC(C)C3)ccc21 (centres undefined),inactive
7,Cc1cc(NC(=O)/C=C/C(=O)N(CC(=O)NC2CCCC2)c2ccc(F)cc2)no1,inactive
8,O=C(/C=C/Sc1ccccc1)c1ccccc1,inactive
9,O=C(/C=C/Sc1ccc(C(F)(F)F)cn1)c1ccccc1,inactive
10,O=C(CSc1c2c(nc3ccc(Cl)cc13)CCCC2)N1CCN(C(=O)c2ccco2)CC1,inactive
11,CCn1c2ccccc2c2cc(NC(=O)c3cc(OC)c(OC)c(OC)c3)ccc21,inactive
12,COc1ccccc1N1CCN(S(=O)(=O)CCNC(=O)c2cc(OC)c(OC)c(OC)c2)CC1,inactive
13,COCCNc1nc(NCc2ccccc2)nc2ccsc12,inactive
14,Cc1cc(N2CCCCC2)nc(NCc2ccccc2)n1,inactive
15,Cc1cccc2c1NC(=O)/C2=C\C(=O)c1cccs1,inactive
16,O=C(NCCC1=CCCCC1)C1CCC(CNc2nc(=S)[nH]c3ccccc23)CC1 (centres undefined),inactive
17,COc1cc(NC(=O)c2ccccc2F)ccc1NC(=O)c1cc2ccccc2o1,inactive
18,COC(=O)c1ccccc1-c1ccc(C(c2c(C)[nH][nH]c2=O)c2c(C)[nH][nH]c2=O)o1,inactive
19,COc1cc(C2Sc3ccccc3NC3=C2C(=O)OC3)cc(OC)c1OC (centres undefined),inactive
20,CCOc1ccc(OCC)c(NC(=O)c2nnn(CC(=O)Nc3cc(C)cc(C)c3)c2N)c1,inactive
21,CCOc1cc(NC(=O)CCl)c(OCC)cc1NC(=O)CCl,inactive
22,CCc1cccc(NC(=O)c2cc(S(=O)(=O)N(C)C)ccc2N2CCCC2)c1,inactive
23,Cc1cnc(NC(=O)c2cc(S(=O)(=O)N(C)C)ccc2N2CCCC2)s1,inactive
24,CN(C)/N=C/c1ccc(Sc2ccc([N+](=O)[O-])cc2[N+](=O)[O-])o1,inactive
